We go through ten compounds from PubChem BioAssay (Tox21).

Inconclusive results are not listed. The source made the active and inactive calls. Unless noted, the call rests on the fitted dose curve; in most records, active means well fitted curve in the direction sought with a large enough effect in the repeat runs; inconclusive means weak or mixed curves; inactive means no such curve, though single readings can be large; an effect the other way counts as inactive or inconclusive.

A short description of assay [1]: qHTS assay to identify small molecule antagonists of the sonic hedgehog signaling (Shh) pathway (AID 1259369; calls by dose curve; further: nearly all actives have a fitted effect of over 45% in size; further: potency means the concentration at half of the fitted maximal effect). The gist of the method: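 Inhibition of Shh signalling is measured as reduced Gli1-response-element firefly luciferase output in an NIH/3T3-derived stable reporter clone stimulated with conditioned medium for 24hr.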
Assay [2] in a line: qHTS assay to identify small molecule agonists of the estrogen receptor beta (ER-beta) signaling pathway - cell viability counter screen (AID 1259380). Further: nearly all actives have a fitted effect of over 30% in size. Further: potency means the concentration at half of the fitted maximal effect. In a few lines: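 Same-well viability counter screen. Cells: ER-beta-UAS-bla HEK293T, plated 6 hr before compound, in 2% charcoal-stripped FBS. Compound exposure 16 hr, 37C; viability by CellTiter-Glo luminescence after 30 min at room temperature.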

The nature of assay [3]: qHTS assay to identify small molecule antagonists of the estrogen receptor beta (ER-beta) signaling pathway - cell viability counter screen (AID 1259382). Further: nearly all actives have a fitted effect of over 55% in size. Further: potency means the concentration at half of the fitted maximal effect. In a few lines: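 Following a 6 hr plating period, HEK293T cells carrying a UAS-driven beta-lactamase reporter under ER-beta control received compounds and 1nM E2 (final). After 16 hr at 37C and 2 hr substrate loading, CellTiter-Glo luminescence indicated viability.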

Assay [4] is described as follows: qHTS assay to identify small molecule agonists or antagonists of the thyroid stimulating hormone receptor (TSHR) signaling pathway - wild type cell line counter screen (AID 1259384; calls by dose curve). In a few lines: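 Wild-type Hek293 cells, 800/well, 18 h at 37C, then compound with Ro20-1724 for 30 min RT. cAMP by HTRF (cAMP-d2/anti-cAMP cryptate), 1 h RT, fluorescence read. 15 concentrations, triplicates.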

For assay [5], the target named is Thyrotropin receptor (Homo sapiens) (UniProt P16473). Put plainly: qHTS assay to identify small molecule antagonists of the thyroid stimulating hormone receptor (TSHR) signaling pathway (AID 1259385; calls by dose curve; further: nearly all actives have a fitted effect of over 20% in size). In a few lines: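 TSHR-HEK293 cells (800/well) plated 18 h, then compounds with Ro20-1724 and TSH at 1.5 ng/mL final, 30 min at room temperature. cAMP quantified by HTRF (cAMP-d2/anti-cAMP-cryptate, 1 h); 15 concentrations in triplicate.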
Sequence of Thyrotropin receptor (Homo sapiens) (P16473 whole entry, looked up): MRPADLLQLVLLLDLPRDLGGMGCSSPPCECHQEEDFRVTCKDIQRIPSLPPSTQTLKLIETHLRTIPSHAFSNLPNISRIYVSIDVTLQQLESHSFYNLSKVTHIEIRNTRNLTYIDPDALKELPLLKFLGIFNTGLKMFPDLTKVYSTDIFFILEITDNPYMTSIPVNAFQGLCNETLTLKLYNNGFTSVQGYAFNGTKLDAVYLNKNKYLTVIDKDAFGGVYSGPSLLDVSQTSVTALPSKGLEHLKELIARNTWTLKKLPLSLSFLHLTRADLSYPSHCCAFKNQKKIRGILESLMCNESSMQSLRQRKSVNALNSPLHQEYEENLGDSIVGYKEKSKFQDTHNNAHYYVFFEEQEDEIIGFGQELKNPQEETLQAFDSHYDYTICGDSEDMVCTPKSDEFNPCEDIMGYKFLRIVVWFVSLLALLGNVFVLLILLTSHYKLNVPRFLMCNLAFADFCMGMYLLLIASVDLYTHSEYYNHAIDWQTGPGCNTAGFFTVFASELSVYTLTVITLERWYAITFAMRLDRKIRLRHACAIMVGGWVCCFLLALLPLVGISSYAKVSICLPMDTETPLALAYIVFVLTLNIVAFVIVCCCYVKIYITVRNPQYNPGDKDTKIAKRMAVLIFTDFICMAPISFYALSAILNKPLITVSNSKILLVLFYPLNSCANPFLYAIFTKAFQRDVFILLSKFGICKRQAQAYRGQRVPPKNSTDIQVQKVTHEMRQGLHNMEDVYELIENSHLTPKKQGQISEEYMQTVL

Assay [6] is described as follows: qHTS assay to identify small molecule agonists of the estrogen receptor alpha (ER-alpha) signaling pathway in the presence of an antagonist - cell viability counter screen (AID 1259386).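 Further: series mostly up to about 92 µM; cells exposed to compounds for 22 h at 37 °C before the viability read; nearly all actives have a fitted effect of over 30% in size.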 In a few lines: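 Cells are starved of estrogens for 5 days in charcoal-stripped serum, seeded for 24hr and co-treated with ICI-182,780 (10.0nM final) and test compounds. After 22hr at 37C, viability is read as CellTiter-Fluor fluorescence.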

Assay [7] addresses Progesterone receptor (Homo sapiens) (UniProt P06401). Put plainly: qHTS assay to identify small molecule agonists of the progesterone receptor (PR) signaling pathway (AID 1346784; calls by dose curve; further: nearly all actives have a fitted effect of over 30% in size). The gist of the method:
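Agonist qHTS: compounds pinned onto 3,000 PR-UAS-bla HEK 293T cells per well in charcoal-stripped serum medium, 16hr at 37C, then beta-lactamase activity measured by LiveBLAzer FRET fluorescence after 2 hours at room temperature.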

For assay [8] the target is unchanged. Description: qHTS assay to identify small molecule antagonists of the progesterone receptor (PR) signaling pathway (AID 1346795; active means well fitted inhibition curve with a large enough effect in the signal ratio in the repeat runs, not every such curve was filed as active; the % refers to the signal ratio). The gist of the method: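 Antagonist mode with agonist R5020 at 1 nM final and 16 hr incubation at 37C. Reporter was beta-lactamase driven by UAS in HEK293T (PR-UAS-bla), 2% charcoal-stripped serum; signal from LiveBLAzer FRET substrate, 2 hr at room temperature.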

Assay [9] in a line: qHTS assay to identify small molecule agonists of the progesterone receptor (PR) signaling pathway - cell viability counter screen (AID 1346799; calls by dose curve; further: nearly all actives have a fitted effect of over 45% in size; further: potency means the concentration at half of the fitted maximal effect). The gist of the method: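 Cytotoxicity measured by CellTiter-Glo luminescence (30 min, RT) in the same wells as the PR beta-lactamase agonist read. Those HEK293T cells had 16 h compound treatment at 37 C in 2% charcoal-stripped FBS medium.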

Assay [10] is described as follows: qHTS assay to identify small molecule antagonists of the TGF-beta/Smad signaling pathway - cell viability counter screen (AID 1346824). Further: nearly all actives have a fitted effect of over 50% in size. Further: potency means the concentration at half of the fitted maximal effect. The gist of the method: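 SBE-bla HEK 293T cells, incubated overnight, then compound plus 0.25 ng/mL TGF-beta1 (stock added) for 5 hr at 37 C. Viability was read in the same wells by CellTiter-Glo luminescence after 30 min at room temperature.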

Assay [11] is described as follows: qHTS assay to identify small molecule agonists of the TGF-beta/Smad signaling pathway - cell viability counter screen (AID 1346829). Further: nearly all actives have a fitted effect of over 45% in size. Further: potency means the concentration at half of the fitted maximal effect. In a few lines: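 Luminescence from CellTiter-Glo, read after a 30 min room-temperature incubation, gives cell viability of SBE-bla HEK 293T cells treated 5 hr with compounds at 37 C.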
Assay [12] can be described thus: qHTS assay to identify small molecule agonists of the TGF-beta/Smad signaling pathway (AID 1346859; active means well fitted activation curve with a large enough effect in the signal ratio in the repeat runs, not every such curve was filed as active; the % refers to the signal ratio; further: series mostly up to about 77 µM). The gist of the method: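 Fluorescence (ex 405 nm; em 460 and 530 nm) was read 2 h after LiveBLAzer FRET substrate at RT. The preceding compound treatment of overnight-plated SBE-bla HEK293T cells lasted 5 h at 37 C.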
Assay [13] can be described thus: qHTS assay to identify small molecule agonists of the androgen receptor (AR) signaling pathway in the presence of an antagonist - cell viability counter screen (AID 1259379). Further: nearly all actives have a fitted effect of over 25% in size. Further: potency means the concentration at half of the fitted maximal effect. The gist of the method: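 Fluorescence from CellTiter-Fluor, added after 15 hr and read 1 hr later, gave cell viability. Cells were MDA-kb2 exposed to compounds (15 concentrations) in the presence of 3.0uM nilutamide at 37C, 0% CO2.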

Assay [14] concerns the target Thyrotropin-releasing hormone receptor (Homo sapiens) (UniProt P34981). Put plainly: qHTS assay to identify small molecule antagonists of the thyrotropin-releasing hormone receptor (TRHR) signaling pathway (AID 1346877; active means well fitted inhibition curve with a large enough effect in the repeat runs, not every such curve was filed as active; further: series mostly up to about 51 µM). The gist of the method: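 Cells (TRHR-HEK293) are plated and kept 18 h at 37 °C/5% CO2. A calcium-sensitive dye is added for 2 h, compound follows for 5 min at room temperature, and TRH is then given at 1 nM final.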

Assay [15] has the same target. Put plainly: qHTS assay to identify small molecule agonists of the thyrotropin-releasing hormone receptor (TRHR) signaling pathway (AID 1346891; calls by dose curve; further: series mostly up to about 58 µM). In a few lines: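 Agonist-mode intracellular calcium readout: kinetic fluorescence over 3 min at 1 s intervals after compound addition to TRHR-HEK293 cells (18 h seeded, 2 h dye-loaded at 37 C). Fifteen concentrations, triplicates.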

In assay [16] the target is Estrogen receptor (Homo sapiens) (UniProt P03372). Description: qHTS assay to identify small molecule agonists of the estrogen receptor alpha (ER-alpha) signaling pathway in the presence of an antagonist (AID 1259383; calls by dose curve; further: top concentration of the series differs between compounds; nearly all actives have a fitted effect of over 15% in size). In a few lines:
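Cells are hormone-deprived for 5 days (charcoal-stripped FBS, no phenol red), plated for 24hr, spiked with 10.0nM ICI-182,780, then dosed at 15 concentrations. After 22hr at 37C, ONE-Glo luminescence reports ERE-luciferase activity.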

Assay [17] is described as follows: qHTS assay to identify small molecule antagonists of the progesterone receptor (PR) signaling pathway - cell viability counter screen (AID 1346798). Further: nearly all actives have a fitted effect of over 50% in size. Further: potency means the concentration at half of the fitted maximal effect. In a few lines:
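Cytotoxicity read as CellTiter-Glo luminescence (30 min, room temperature) in the same wells as the beta-lactamase readout. HEK293T PR-UAS-bla cells in charcoal-stripped 2% FBS received compound and R5020, then 16 h at 37C, 5% CO2.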

For assay [18], the target named is Androgen receptor (Homo sapiens) (UniProt P10275). Put plainly: qHTS assay to identify small molecule agonists of the androgen receptor (AR) signaling pathway in the presence of an antagonist (AID 1259381; calls by dose curve; further: nearly all actives have a fitted effect of over 15% in size). In a few lines:
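Cells are MDA-kb2 (human breast carcinoma, MMTV-luc, AR/GR responsive). Nilutamide is present at 3.0uM final throughout; compounds are added at 15 concentrations and incubated 16hr at 37C before ONE-Glo luminescence detection.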

The target of assay [19] is Estrogen receptor beta (Homo sapiens) (UniProt Q92731). Description: qHTS assay to identify small molecule agonists of the estrogen receptor beta (ER-beta) signaling pathway (AID 1259377; active means well fitted activation curve with a large enough effect in the signal ratio in the repeat runs, not every such curve was filed as active; the % refers to the signal ratio). In a few lines:
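Ratiometric beta-lactamase FRET read-out came after 2 h substrate loading at room temperature. It followed 16 h compound treatment at 37C of GripTite HEK293T cells carrying a UAS-bla reporter, plated in 2% charcoal-stripped FBS medium.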

For assay [20] the target is unchanged. Description: qHTS assay to identify small molecule antagonists of the estrogen receptor beta (ER-beta) signaling pathway (AID 1259378; active means well fitted inhibition curve with a large enough effect in the signal ratio in the repeat runs, not every such curve was filed as active; the % refers to the signal ratio). The gist of the method:
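ER-beta-UAS-bla HEK293T cells in 2% charcoal-stripped FBS medium treated with compound plus 1nM final 17-beta-estradiol for 16 hr at 37C. Beta-lactamase reporter read by FRET substrate fluorescence after 2 hours at room temperature.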

Sequence of Thyrotropin-releasing hormone receptor (Homo sapiens) (P34981 whole entry, looked up): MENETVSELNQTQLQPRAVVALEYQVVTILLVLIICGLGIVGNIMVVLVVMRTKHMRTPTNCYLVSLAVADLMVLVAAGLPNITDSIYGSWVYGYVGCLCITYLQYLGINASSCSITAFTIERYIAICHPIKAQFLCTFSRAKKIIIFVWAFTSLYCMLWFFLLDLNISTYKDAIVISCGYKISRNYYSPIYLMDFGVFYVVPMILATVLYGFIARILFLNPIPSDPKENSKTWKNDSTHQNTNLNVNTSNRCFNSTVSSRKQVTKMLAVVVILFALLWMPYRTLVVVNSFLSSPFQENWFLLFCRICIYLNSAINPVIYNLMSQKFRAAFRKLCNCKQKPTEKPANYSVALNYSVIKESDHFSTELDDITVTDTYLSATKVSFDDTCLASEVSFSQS
Sequence of Progesterone receptor (Homo sapiens) (P06401 whole entry, looked up): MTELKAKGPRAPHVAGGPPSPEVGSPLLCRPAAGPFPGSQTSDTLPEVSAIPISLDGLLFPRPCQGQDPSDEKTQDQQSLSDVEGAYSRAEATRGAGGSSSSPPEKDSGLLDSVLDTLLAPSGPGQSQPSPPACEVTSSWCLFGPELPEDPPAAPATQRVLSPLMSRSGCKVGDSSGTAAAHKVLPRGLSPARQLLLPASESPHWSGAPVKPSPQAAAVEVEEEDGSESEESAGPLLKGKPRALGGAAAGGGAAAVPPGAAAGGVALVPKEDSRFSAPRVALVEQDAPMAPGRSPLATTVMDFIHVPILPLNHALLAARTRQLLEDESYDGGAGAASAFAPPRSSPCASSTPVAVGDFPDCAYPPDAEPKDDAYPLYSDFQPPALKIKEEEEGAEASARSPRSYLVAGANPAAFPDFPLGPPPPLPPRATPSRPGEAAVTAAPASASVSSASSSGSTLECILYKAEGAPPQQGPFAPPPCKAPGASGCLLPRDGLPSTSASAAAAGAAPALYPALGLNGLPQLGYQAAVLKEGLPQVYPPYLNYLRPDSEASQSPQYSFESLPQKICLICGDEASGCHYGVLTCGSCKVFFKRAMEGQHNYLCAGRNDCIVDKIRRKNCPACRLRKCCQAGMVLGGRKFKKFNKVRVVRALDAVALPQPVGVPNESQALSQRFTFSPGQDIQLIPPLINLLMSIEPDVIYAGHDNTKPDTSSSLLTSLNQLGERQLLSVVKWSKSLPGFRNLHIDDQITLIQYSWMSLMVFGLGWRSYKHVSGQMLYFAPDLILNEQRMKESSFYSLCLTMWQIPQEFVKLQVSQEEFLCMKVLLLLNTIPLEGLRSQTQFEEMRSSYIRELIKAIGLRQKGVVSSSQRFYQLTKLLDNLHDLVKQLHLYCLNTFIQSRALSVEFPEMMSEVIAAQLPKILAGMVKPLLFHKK
Sequence of Estrogen receptor (Homo sapiens) (P03372 whole entry, looked up): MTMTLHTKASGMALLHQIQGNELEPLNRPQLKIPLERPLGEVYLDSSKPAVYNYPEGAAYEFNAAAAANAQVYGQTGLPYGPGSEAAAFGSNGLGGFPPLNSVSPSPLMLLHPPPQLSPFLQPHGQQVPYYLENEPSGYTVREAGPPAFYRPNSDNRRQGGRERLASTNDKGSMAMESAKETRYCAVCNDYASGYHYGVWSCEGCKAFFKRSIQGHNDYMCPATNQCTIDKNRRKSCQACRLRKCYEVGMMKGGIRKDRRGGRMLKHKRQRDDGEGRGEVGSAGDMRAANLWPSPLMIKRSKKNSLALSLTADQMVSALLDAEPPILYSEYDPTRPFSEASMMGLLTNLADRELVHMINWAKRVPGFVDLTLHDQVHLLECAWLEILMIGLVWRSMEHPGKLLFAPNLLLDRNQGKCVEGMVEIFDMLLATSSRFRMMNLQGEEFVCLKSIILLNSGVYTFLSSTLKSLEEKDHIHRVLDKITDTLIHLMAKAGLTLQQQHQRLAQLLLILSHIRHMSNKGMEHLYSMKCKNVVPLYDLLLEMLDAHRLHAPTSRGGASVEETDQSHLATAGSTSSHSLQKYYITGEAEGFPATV
Sequence of Androgen receptor (Homo sapiens) (P10275 whole entry, looked up): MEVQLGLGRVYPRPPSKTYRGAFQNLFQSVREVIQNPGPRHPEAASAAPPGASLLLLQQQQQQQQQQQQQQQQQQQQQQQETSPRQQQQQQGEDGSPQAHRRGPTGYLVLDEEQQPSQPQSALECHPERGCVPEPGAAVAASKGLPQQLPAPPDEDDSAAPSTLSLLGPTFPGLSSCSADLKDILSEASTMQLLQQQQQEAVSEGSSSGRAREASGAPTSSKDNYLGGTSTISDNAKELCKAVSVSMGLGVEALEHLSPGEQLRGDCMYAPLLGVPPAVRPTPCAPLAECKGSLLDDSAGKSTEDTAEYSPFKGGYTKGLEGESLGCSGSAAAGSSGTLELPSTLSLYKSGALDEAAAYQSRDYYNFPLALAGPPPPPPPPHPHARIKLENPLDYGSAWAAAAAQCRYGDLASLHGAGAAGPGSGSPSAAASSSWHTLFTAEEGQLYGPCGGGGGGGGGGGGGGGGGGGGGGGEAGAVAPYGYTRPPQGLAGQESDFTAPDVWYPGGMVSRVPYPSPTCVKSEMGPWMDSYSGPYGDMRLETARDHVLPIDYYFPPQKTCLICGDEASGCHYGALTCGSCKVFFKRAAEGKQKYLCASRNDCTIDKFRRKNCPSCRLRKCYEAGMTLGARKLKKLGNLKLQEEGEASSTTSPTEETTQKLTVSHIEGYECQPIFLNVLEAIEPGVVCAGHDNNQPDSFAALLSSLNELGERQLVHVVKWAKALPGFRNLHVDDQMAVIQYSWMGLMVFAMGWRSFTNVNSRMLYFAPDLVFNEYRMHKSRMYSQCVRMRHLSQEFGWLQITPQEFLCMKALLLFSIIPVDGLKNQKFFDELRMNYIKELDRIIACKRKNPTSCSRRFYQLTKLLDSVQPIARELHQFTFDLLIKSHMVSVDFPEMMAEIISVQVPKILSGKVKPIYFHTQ
Sequence of Estrogen receptor beta (Homo sapiens) (Q92731 whole entry, looked up): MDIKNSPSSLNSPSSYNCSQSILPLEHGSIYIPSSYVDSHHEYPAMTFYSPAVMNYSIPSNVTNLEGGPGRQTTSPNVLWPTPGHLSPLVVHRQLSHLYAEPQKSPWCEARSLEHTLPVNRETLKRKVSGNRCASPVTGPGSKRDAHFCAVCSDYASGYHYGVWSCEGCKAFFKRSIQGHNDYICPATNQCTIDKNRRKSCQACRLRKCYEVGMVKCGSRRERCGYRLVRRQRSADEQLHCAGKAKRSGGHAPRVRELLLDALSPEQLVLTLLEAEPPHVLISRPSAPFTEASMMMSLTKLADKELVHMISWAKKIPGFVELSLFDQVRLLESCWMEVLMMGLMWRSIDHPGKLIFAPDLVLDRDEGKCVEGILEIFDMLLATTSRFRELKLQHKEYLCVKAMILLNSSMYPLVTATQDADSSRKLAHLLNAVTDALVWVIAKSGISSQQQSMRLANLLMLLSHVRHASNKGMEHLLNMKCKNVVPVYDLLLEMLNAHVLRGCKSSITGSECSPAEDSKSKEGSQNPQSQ

Regarding `Cl/C=C\CCl`, the Potency result in [1], in assay [2], in [3], in assay [5], in assay [6] and in [7] was “inactive” in each case. The Potency result in assay [8], in assay [9], in [10] and in assay [11] was “inactive” throughout. The compound was classed as inactive in [4] and in [12].
In the case of `O=C(O)c1cc[c]([Hg][Cl])cc1`, the Potency in assay [1] was 1.72 µM (active). For the same compound, the Potency result in assay [13], in assay [5], in assay [6], in assay [10], in [11] and in assay [14] was “inactive” in each case. Also, the Potency entry in assay [15] was “inactive”. In addition, the compound was classed as inactive in assay [4].
With `O=C(CCl)C(Cl)Cl`, the Potency in assay [1] is 2.76 µM (active); in [13] it was 27.6 µM (active); in assay [2], 9.78 µM (active); in assay [17] it was 43.7 µM (active); in assay [9], 27.6 µM (active). In addition, the Potency result in assay [16], in assay [5], in assay [10], in assay [11], in [14] and in assay [15] was “inactive” in each case. In addition, the outcome in assay [12] was inactive.
In the case of `O=[N+]([O-])c1ccc2ccc3cccc4ccc1c2c34`, the Potency entry in assay [1], in assay [18], in [3], in assay [16], in [7] and in [17] was “inactive” each time. The Potency result in assay [9], in assay [10], in [11], in [14] and in assay [15] was “inactive” throughout. The Potency in [2] was 30.6 µM (active).
Regarding `c1ccc2cc3c(cc2c1)-c1cccc2cccc-3c12`, the Potency entry in assay [1], in [2], in assay [18], in [3], in [16] and in assay [5] was “inactive” throughout. Moreover, the Potency result in assay [17], in assay [9], in assay [10] and in assay [11] was “inactive” throughout. Besides, in [4], the outcome was inactive.
Take `O=[N+]([O-])c1c2ccccc2cc2ccccc12`: the Potency in assay [1] was 67.8 µM (active); in assay [17] it was 27 µM (active). Also, the Potency result in [10], in assay [14] and in assay [15] was “inactive” throughout.
Regarding `CC(=O)[O-].CC(=O)[O-].[Hg+2]`, the Potency in [1] is 0.686 µM (active); in assay [2] it was 3.06 µM (active); in assay [3], 6.11 µM (active); in [17] it was 1.37 µM (active); in assay [9], 3.44 µM (active); in assay [10], 13.8 µM (active). For the same compound, the Potency in [11] is 24.5 µM (active).
In the case of `Cc1cc(C(F)(C(F)(F)F)C(F)(F)F)ccc1NC(=O)c1cccc(I)c1C(=O)NC(C)(C)CS(C)(=O)=O`, the Potency entry in [19], in assay [20], in [13], in [16], in assay [5] and in assay [9] was “inactive” in each case. For the same compound, the Potency entry in assay [10] and in assay [14] was “inactive” each time. Also, the Potency in [2] is 19.4 µM (active). The call in [4] and in assay [12] was inactive.
With `Clc1ccc(CCC(Cn2ccnc2)Sc2c(Cl)cccc2Cl)cc1` (centres undefined), the Potency was 2.98 µM (active) in assay [1]; 29.8 µM (active) in [2]; 33.5 µM (active) in assay [3]; 11.9 µM (active) in [17]; 21.1 µM (active) in assay [9]. The result in [4] was inactive. In addition, the Potency result in assay [5], in assay [6], in assay [10] and in assay [11] was “inactive” in each case.
`COc1ccc(/C(=C/C(=O)N2CCOCC2)c2ccc(Cl)cc2)cc1OC`: the Potency entry in assay [19], in assay [20], in assay [13], in assay [18], in assay [5] and in assay [6] was “inactive” each time. Moreover, the Potency entry in [7], in assay [9], in assay [10], in [11], in [14] and in assay [15] was “inactive” in each case. Further, the Potency in [2] was 68.6 µM (active). The call in [4] and in assay [12] was inactive.
